According to PubChem BioAssay (EPA / NIEHS):
Values joined by “and” are separate entries in the source; they are usually repeats but may differ in a detail not shown here. Identical values can stand only once. A structure can be active in one record and inactive in another. Active and inactive are the calls of the source. Rule for the calls: active = hit-call score of the fitted dose curve at least 0.9, where 1 is the maximum; inactive = score below 0.9.

Experiments:
[1] = read-out: Macrophage colony-stimulating factor (MCSF), CSF1 (gene 1435); assay: BSK_hDFCGF_MCSF: BioMAP Diversity Plus: hDFCGF Assay for Macrophage colony-stimulating factor (MCSF) Biomarker Activity (AID 2283060); conditions: primary human foreskin fibroblasts; actives raise or lower the signal
In short: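 Human foreskin fibroblast primary cultures; M-CSF measured by ELISA 24 hours after chemical dosing. Bidirectional fitting relative to DMSO, with overt cytotoxicity tracked by parallel SRB total-protein staining (0.1% SRB, 10% TCA fixation, 560 nm).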

[2] = BSK_hDFCGF_SRB: Viability Assessment in the BioMAP Diversity Plus: hDFCGF Assay (AID 2283061); conditions: primary human foreskin fibroblasts;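 note: cells exposed to compound for 24 h before the read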
In short: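 Human foreskin fibroblasts in 96-well plates were treated 24 h. Total protein was measured by 0.1% SRB staining after 10% TCA fixation, read at 560 nm. Data were fitted bidirectionally against DMSO.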

[3] = read-out: TIMP metallopeptidase inhibitor 1 (TIMP1), TIMP1 (gene 7076); assay: BSK_hDFCGF_TIMP1: BioMAP Diversity Plus: hDFCGF Assay for TIMP metallopeptidase inhibitor 1 (TIMP1) Biomarker Activity (AID 2283062); conditions: primary human foreskin fibroblasts; actives raise or lower the signal
In short: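 Human foreskin fibroblast primary cultures dosed for 24 h; secreted/surface TIMP-1 quantified by ELISA. Bidirectional curve fitting against DMSO baseline; cytotoxicity tracked in parallel cultures by SRB total-protein staining.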

[4] = read-out: Matrix Metallopeptidase 1 (MMP1), MMP1 (gene 4312); assay: BSK_hDFCGF_MMP1: BioMAP Diversity Plus: hDFCGF Assay for Matrix Metallopeptidase 1 (MMP1) Biomarker Activity (AID 2283064); conditions: primary human foreskin fibroblasts; actives raise or lower the signal
In short: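 ELISA read-out of MMP1 from human foreskin fibroblasts (primary skin cells), 24 h post-dose. Gain or loss of signal was fitted bidirectionally versus DMSO negative control; cytotoxicity was checked by SRB in parallel cultures.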

[5] = read-out: Vascular cell adhesion molecule 1 (VCAM1), VCAM1 (gene 7412); assay: BSK_hDFCGF_VCAM1: BioMAP Diversity Plus: hDFCGF Assay for Vascular cell adhesion molecule 1 (VCAM1) Biomarker Activity (AID 2283065); conditions: primary human foreskin fibroblasts; actives raise or lower the signal;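 for AC50: VCAM-1 protein level quantified by ELISA after 24 h chemical exposure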
In short: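 Human foreskin fibroblast primary cells dosed with chemical, VCAM-1 measured by ELISA at 24 h. Bidirectional curve fitting relative to DMSO as negative control/baseline.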

[6] = read-out: Plasminogen activator inhibitor-1 (PAI1), SERPINE1 (gene 5054); assay: BSK_hDFCGF_PAI1: BioMAP Diversity Plus: hDFCGF Assay for Plasminogen activator inhibitor-1 (PAI1) Biomarker Activity (AID 2283066); conditions: primary human foreskin fibroblasts; actives raise or lower the signal
In short: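 ELISA readout of PAI-1 from primary human skin fibroblast cultures, 24 h after compound addition. Gain or loss of signal was fitted bidirectionally against DMSO baseline.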

[7] = read-out: Intercellular Adhesion Molecule 1 (ICAM1), ICAM1 (gene 3383); assay: BSK_KF3CT_ICAM1: BioMAP Diversity Plus: KF3CT Assay for Intercellular Adhesion Molecule 1 (ICAM1) Biomarker Activity (AID 2283067); conditions: primary human keratinocytes with fibroblasts; actives raise or lower the signal
In short: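 Human keratinocyte–foreskin fibroblast co-culture was treated for 24 h. Cell-surface ICAM-1 was quantified by ELISA, fitted bidirectionally relative to DMSO. Cytotoxicity was checked in parallel cultures by SRB total-protein staining.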

[8] = read-out: Interferon-gamma inducible Protein 10 (IP10), CXCL10 (gene 3627); assay: BSK_KF3CT_IP10: BioMAP Diversity Plus: KF3CT Assay for Interferon-gamma inducible Protein 10 (IP10) Biomarker Activity (AID 2283068); conditions: primary human keratinocytes with fibroblasts; actives raise or lower the signal
In short: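 KF3CT co-culture (keratinocytes + foreskin fibroblasts), 24 h compound, IP-10 by ELISA; bidirectional fit vs DMSO baseline.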

[9] = BSK_KF3CT_SRB: Viability Assessment in the BioMAP Diversity Plus: KF3CT Assay (AID 2283069); conditions: primary human keratinocytes with fibroblasts;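 note: total protein by sulforhodamine B staining as a cytotoxicity measure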
In short: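 SRB read-out at 560 nm (0.1% stain, TCA-fixed cells) gauges overt cytotoxicity in a human skin keratinocyte–fibroblast co-culture 24 h post-dosing. Signal change was fitted bidirectionally relative to DMSO control.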

[10] = read-out: Interleukin-1 alpha (IL1a), IL1A (gene 3552); assay: BSK_KF3CT_IL1a: BioMAP Diversity Plus: KF3CT Assay for Interleukin-1 alpha (IL1a) Biomarker Activity (AID 2283070); conditions: primary human keratinocytes with fibroblasts; actives raise or lower the signal
In short: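 Primary skin co-culture (keratinocytes, foreskin fibroblasts), 24 h exposure; ELISA for IL-1a; bidirectional curve fit vs DMSO.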

[11] = read-out: TIMP metallopeptidase inhibitor 2 (TIMP2), TIMP2 (gene 7077); assay: BSK_KF3CT_TIMP2: BioMAP Diversity Plus: KF3CT Assay for TIMP metallopeptidase inhibitor 2 (TIMP2) Biomarker Activity (AID 2283071); conditions: primary human keratinocytes with fibroblasts; actives raise or lower the signal
In short: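 ELISA readout of TIMP-2 in keratinocyte plus foreskin fibroblast co-cultures (human skin primary cells), 24 h post-dose. Gain or loss of signal fitted relative to DMSO.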

[12] = read-out: Transforming growth factor beta 1 (TGFb1), TGFB1 (gene 7040); assay: BSK_KF3CT_TGFb1: BioMAP Diversity Plus: KF3CT Assay for Transforming growth factor beta 1 (TGFb1) Biomarker Activity (AID 2283072); conditions: primary human keratinocytes with fibroblasts; actives raise or lower the signal
In short: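 Read-out: ELISA for TGF-b1 in keratinocyte/foreskin fibroblast human skin co-culture, 24 h after dosing; bidirectional curve fit vs DMSO baseline; gain or loss of signal scored.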

[13] = read-out: C-C motif chemokine 2 (Homo sapiens) (UniProt P13500); assay: BSK_KF3CT_MCP1: BioMAP Diversity Plus: KF3CT Assay for Monocyte Chemoattractant Protein 1 (MCP1/CCL2) Biomarker Activity (AID 2283073); conditions: primary human keratinocytes with fibroblasts; actives raise or lower the signal
In short: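 Human keratinocyte–foreskin fibroblast co-culture; MCP-1 measured by ELISA 24 h after dosing. Bidirectional fit vs DMSO; cytotoxicity tracked by SRB total protein in parallel cultures.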

[14] = read-out: Matrix Metallopeptidase 9 (MMP9), MMP9 (gene 4318); assay: BSK_KF3CT_MMP9: BioMAP Diversity Plus: KF3CT Assay for Matrix Metallopeptidase 9 (MMP9) Biomarker Activity (AID 2283074); conditions: primary human keratinocytes with fibroblasts; actives raise or lower the signal;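 for AC50: MMP9 protein level quantified by ELISA in the co-culture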
In short: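 ELISA read-out of MMP-9 at 24 h post-dosing in a co-culture of human skin keratinocytes and foreskin fibroblasts. Gain or loss of signal was fitted in both directions against DMSO.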

[15] = read-out: urokinase plasminogen activator (uPA), PLAU (gene 5328); assay: BSK_KF3CT_uPA: BioMAP Diversity Plus: KF3CT Assay for urokinase plasminogen activator (uPA) Biomarker Activity (AID 2283075); conditions: primary human keratinocytes with fibroblasts; actives raise or lower the signal
In short: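 Skin co-culture (keratinocytes + foreskin fibroblasts), human primary; 24 h post-dose; uPA by ELISA; gain/loss fit vs DMSO baseline.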

[16] = read-out: CD40, CD40 (gene 958); assay: BSK_LPS_CD40: BioMAP Diversity Plus: LPS Assay for CD40 Biomarker Activity (AID 2283076); conditions: primary human HUVEC with PBMC; actives raise or lower the signal
In short: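 HUVEC plus PBMC co-culture stimulated with LPS; CD40 quantified by ELISA 24 h after compound dosing. Fitting was bidirectional relative to DMSO. SRB staining of parallel cultures flagged overt cytotoxicity.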

[17] = BSK_LPS_SRB: Viability Assessment in the BioMAP Diversity Plus: LPS Assay (AID 2283079); conditions: primary human HUVEC with PBMC;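 note: total protein by sulforhodamine B absorbance as a cytotoxicity measure; measured one day after compound addition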
In short: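 Co-culture of human umbilical vein endothelial cells and PBMC, read 24 h after dosing. Total protein by 0.1% SRB staining after 10% TCA fixation, absorbance at 560 nm; bidirectional fit against DMSO.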

[18] = read-out: Interleukin-8 (IL8), CXCL8 (gene 3576); assay: BSK_LPS_IL8: BioMAP Diversity Plus: LPS Assay for Interleukin-8 (IL8) Biomarker Activity (AID 2283078); conditions: primary human HUVEC with PBMC; actives raise or lower the signal
In short: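 Human umbilical vein endothelial cells co-cultured with PBMC, LPS-stimulated, exposed to compound for 24 h. IL-8 quantified by ELISA; fitted in both directions against DMSO, with SRB total-protein staining of parallel cultures for cytotoxicity.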

[19] = read-out: Monokine induced gamma interferon (MIG), CXCL9 (gene 4283); assay: BSK_hDFCGF_MIG: BioMAP Diversity Plus: hDFCGF Assay for Monokine induced gamma interferon (MIG) Biomarker Activity (AID 2283063); conditions: primary human foreskin fibroblasts; actives raise or lower the signal
In short: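 MIG/CXCL9 measured by ELISA 24 h after dosing primary human skin fibroblasts. Activity fitted in both directions against DMSO controls. Cytotoxicity was checked in parallel cultures by SRB staining read at 560 nm.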

[20] = read-out: E-selectin (Homo sapiens) (UniProt P16581); assay: BSK_LPS_Eselectin: BioMAP Diversity Plus: LPS Assay for Eselectin Biomarker Activity (AID 2283077); conditions: primary human HUVEC with PBMC; actives raise or lower the signal
In short: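 Human umbilical vein endothelial cells co-cultured with PBMC under LPS stimulation; cell-surface E-selectin measured by ELISA 24 h after dosing. Change in either direction versus DMSO, with SRB total-protein staining in parallel cultures for cytotoxicity.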

Measured: AC50

Chain of E-selectin (Homo sapiens) (P16581 whole entry, looked up): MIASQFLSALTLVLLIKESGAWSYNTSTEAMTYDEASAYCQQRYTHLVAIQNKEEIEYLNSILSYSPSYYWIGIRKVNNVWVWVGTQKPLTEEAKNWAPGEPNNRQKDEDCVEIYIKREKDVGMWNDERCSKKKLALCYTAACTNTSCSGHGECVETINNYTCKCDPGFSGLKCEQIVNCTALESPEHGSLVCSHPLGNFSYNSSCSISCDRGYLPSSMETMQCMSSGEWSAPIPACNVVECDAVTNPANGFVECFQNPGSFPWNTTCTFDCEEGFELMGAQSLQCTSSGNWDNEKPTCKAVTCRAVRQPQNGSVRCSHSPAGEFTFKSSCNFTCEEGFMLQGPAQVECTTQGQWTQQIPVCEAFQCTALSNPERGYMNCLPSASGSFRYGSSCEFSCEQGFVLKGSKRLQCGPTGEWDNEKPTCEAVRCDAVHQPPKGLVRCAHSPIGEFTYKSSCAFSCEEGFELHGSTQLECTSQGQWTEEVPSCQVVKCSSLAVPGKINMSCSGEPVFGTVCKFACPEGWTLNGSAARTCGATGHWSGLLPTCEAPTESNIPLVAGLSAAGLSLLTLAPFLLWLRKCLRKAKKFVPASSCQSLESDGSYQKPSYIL

c1ccc(Sc2ccccc2)cc1
inactive: [7] | [8] | [16]
active: [1] 28.1 µM | [2] 39 µM | [3] 25.5 µM | [4] 30.2 µM | [5] 33.2 µM | [6] 20 µM | [9] 35.5 µM | [10] 30.8 µM | [11] 27.8 µM | [12] 32 µM | [13] 32.8 µM | [14] 32.7 µM | [15] 33.1 µM | [17] 32.2 µM

OCC(F)(OC(F)(F)C(F)(OC(F)(F)C(F)(F)C(F)(F)F)C(F)(F)F)C(F)(F)F (centres undefined)
inactive: [6] | [10] | [13] | [16] | [17]
active: [1] 2.34 µM and 1.91 µM | [2] 6.02 µM and 5.36 µM | [3] 3.33 µM | [4] 4.57 µM and 4.92 µM | [5] 2.25 µM and 2.1 µM | [6] 6.18 µM | [7] 4.83 µM and 3.33 µM | [8] 5.01 µM and 4.55 µM | [9] 5.66 µM and 4.19 µM | [11] 5.58 µM and 5.62 µM | [13] 5.14 µM | [14] 5.19 µM and 3.33 µM | [15] 5.49 µM and 3.33 µM | [16] 1.1 µM

OCCN1CCOCC1
not listed: [19] | [20]
inactive: all other assays above

CC1(C)[C@H](C=C(Cl)Cl)[C@H]1C(=O)OCc1cccc(Oc2ccccc2)c1
not listed: [19] | [20]
inactive: all other assays above

CC(C)CCCC(C)(C)O
not listed: [12] | [18] | [20]
inactive: all other assays above

CC(=O)CCC=C(C)CCC=C(C)C
not listed: [18] | [19]
inactive: all other assays above

NC(=O)c1c(Cl)cccc1Cl
not listed: [19] | [20]
inactive: all other assays above

C=C(C)C(N)=O
not listed: [18] | [20]
inactive: all other assays above

O=C(O)C(F)(F)OC(F)(F)C(F)(F)OC(F)(F)C(F)(F)C(F)(F)C(F)(F)F
inactive: [2] | [3] | [4] | [6] | [7] | [9] | [10] | [11] | [13] | [14] | [15] | [16] | [17]
active: [1] 6.97 µM and 30 µM | [2] 10.4 µM | [5] 5.95 µM and 13.8 µM | [8] 32.2 µM and 30 µM | [16] 48.6 µM | [17] 51 µM

CCOC(=O)C=Cc1ccccc1
not listed: [18] | [19] | [20]
inactive: all other assays above
